Measured values from PubChem BioAssay (NCI).
Compounds without any hit were thinned out: in the full panel of roughly 83,000, 20% have a hit.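 Each cell line was grown in a 96-well plate and treated with one concentration of compound for 48 hours. Values below 10 were considered active.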 Values without a mark were called inactive. Active and inactive are the calls of the source.

tested on: HOP-62 NSCLC; assay: NCI-60 one-dose screen, 48 h (100 = growth as untreated, 0 = no growth, -100 = all killed); details: 10 µM unless noted
Procedure: Growth inhibition of the HOP-62 human Non-Small Cell Lung tumor cell line is measured as a screen for anti-cancer activity. Cells are grown in 96 well plates and exposed to the test compound for 48 hours. Compounds are tested at a single concentration, which is 10^-5 M for most compounds. The reported endpoint is percent growth (GI% or GIPRCNT), where numbers from 0 - 100% represent growth inhibition, and numbers from -100% - 0 represent cell death. For example, a value of 40 represents 60% growth inhibition. A value of 0 means no net growth occurred over the course of the experiment. A value of -40 indicates 40% of cells at the beginning of the experiment died by the end of the experiment. A value of -100 means all cells are dead at the end of the experiment.
NCI-60 Human Tumor Cell Lines Screen was performed using the standard one-dose NCI protocol, which is described in more detail at https://dtp.cancer.gov/discovery_development/nci-60/default.htm.
Compounds with GIPRCNT values below 10 were considered active. Activity score was based on GIPRCNT using the following formula: […]
Score is 0 for GIPRCNT values of 100 or above, 50 for GIPRCNT values of 0, and 100 for GIPRCNT values of -100.

Which growth does the source give for C=C=[CH][Sn]([c]1ccccc1)([c]1ccccc1)[c]1ccccc1 here?
The growth was -63.6% (active).

C[C@]12CC[C@H]3[C@@H](C[C@@H]4N=C(c5ccc(O)cc5)S[C@@]45C[C@H](O)CC[C@]35C)[C@@H]1CC[C@@H]2O was tested. Which growth did it give?
Its growth is 46.7%.

CCC[CH2][Sn]1([CH2]CCC)[O]C(=O)c2cccc([N+](=O)[O-])c2C(=O)[O]1 was tested. Which growth did it give?
Its growth is -90.7% (active).

COc1cc(N(CCCl)CCCl)ccc1C=Nc1ccccc1C(=O)O was tested. Which growth did it give?
Its growth is 110%.

Which growth does the source give for c1ccc2nc(OCCN3CC3)ccc2c1 here?
Its growth is 76.8%.

Which growth does the source give for COC[CH2][Hg][C]#[C][Hg][CH2]COC here?
Its growth is 98.5%.

Which growth does the source give for CC(C)(O)/C=C/C(=O)[C@](C)(O)[C@H]1[C@H](O)C[C@@]2(C)[C@@H]3CC=C4[C@@H](C=C(O)C(=O)C4(C)C)[C@]3(C)C(=O)C[C@]12C here?
Its growth is -64.2% (active).

COc1ccc(C2SCC(=O)Nc3c2c(C)nn3-c2nc3ccc(C)cc3s2)cc1O (stereo not given) was tested. Which growth did it give?
Its growth is 38.3%.

With O=C(O)c1nn(Cc2ccc(Cl)cc2)c2ccccc12 as the compound, how does the growth read?
The growth was 108%.

Which growth does the source give for c1ccc(CCN2CCCCC2Cc2ccccc2)cc1 (stereo not given) here?
The growth was 97.2%.

Which growth does the source give for Oc1ccc(O)c2c1C1(Cl)C(Cl)=C(Cl)C2(Cl)C1(Cl)Cl here?
Its growth is 47.4%.

How did the growth turn out when Nc1nc(N)c(-c2ccc(Cl)c(Cl)c2)c(/C=C/c2ccc(S(=O)(=O)F)cc2)n1 was run?
The growth was 91.3%.

CC1(C)N=C(N)N=C(N)N1c1ccc(CNC(=O)Nc2ccc(S(=O)(=O)F)c(Cl)c2)c(Cl)c1 was tested. Which growth did it give?
The growth was 29.4%.

For OC1(c2ccccc2F)c2ccccc2C2=NCCN21 (stereo not given), which growth is on record?
Its growth is 84.9%.

CC1(C)N=C(N)N=C(N)N1c1ccc(CCCCc2ccc(S(=O)(=O)F)cc2)cc1 was tested. Which growth did it give?
Its growth is 31.9%.

For CC(C)C1c2ccc(O)cc2Oc2nc(N)c(C#N)c(N)c21 (stereo not given), which growth is on record?
Its growth is 92.9%.

For O=C1NC(=O)C(=Cc2cn(Cc3ccccc3)c3ccccc23)C(=O)N1, which growth is on record?
The growth was 73.9%.

Which growth does the source give for O=c1[nH]c2cc(Cl)ccc2n1C1CCN(CCCC(c2ccc(F)cc2)c2ccc(F)cc2)CC1 here?
Its growth is 67.2%.

With C[CH2][Pb]([CH2]C)([CH2]C)[O]C(=O)COc1ccccc1 as the compound, how does the growth read?
Its growth is -9.05% (active).

With Fc1ccc(C2=NN(c3ccccc3)C(c3sc(N(CCCl)CCCl)nc3Cl)C2)cc1 (stereo not given) as the compound, how does the growth read?
The growth was 78%.

CN(C)P1(N(C)C)=NP(N(C)C)(N(C)C)=NP(N(C)C)(N(C)C)=N1 was tested. Which growth did it give?
Its growth is 99%.

How did the growth turn out when CCCCNCCc1ccccn1 was run?
Its growth is 107%.

How did the growth turn out when Cc1cc(NC(=O)NCCOc2ccc(N3C(N)=NC(N)=NC3(C)C)cc2Cl)ccc1S(=O)(=O)F was run?
The growth was 60.8%.

CC1COC(=O)C1 (stereo not given) was tested. Which growth did it give?
The growth was 99.6%.

How did the growth turn out when CCOP(=O)(OCC)Oc1ccc(Sc2ccc(OP(=O)(OCC)OCC)cc2)cc1 was run?
The growth was 93.2%.

How did the growth turn out when C=CCc1ccc(OC(=O)Cc2ccccc2)c(OC)c1 was run?
Its growth is 93.2%.

How did the growth turn out when NC(=O)SCC(=O)Nc1ccc([As](=O)(O)O)cc1 was run?
The growth was 136%.

With COc1ccc(/C=C\c2cc(OC)c(OC)c(OC)c2)cc1N/C=C\C(=O)c1c[nH]c2ccccc12 as the compound, how does the growth read?
Its growth is 39.3%.

C[C@]12CCc3sc(-c4ccc(Cl)cc4)nc3C1=CC[C@@H]1[C@@H]2CC[C@]2(C)C(=O)CC[C@@H]12 was tested. Which growth did it give?
The growth was 66%.

For O=[As]c1ccc(C(=O)c2ccc(Oc3ccccc3)cc2)cc1 (stereo not given), which growth is on record?
Its growth is -98.3% (active).

How did the growth turn out when OC1(c2ccc(Cl)cc2Cl)c2ccccc2C2=NCCN21 (stereo not given) was run?
The growth was 78.7%.

Which growth does the source give for Nc1c(Br)cc2c3c(cccc13)-c1ccccc1-2 here?
The growth was 82.9%.

How did the growth turn out when CCC(CC)(c1ccccc1)C(OC(N)=O)c1ccccc1 (stereo not given) was run?
Its growth is 84.7%.

For COc1cc2c(cc1OC)CN(C)C(C)C2 (stereo not given), which growth is on record?
Its growth is 92%.

CCN1CC2(CN(CC)C1=S)C(=O)NC(=O)NC2=O was tested. Which growth did it give?
Its growth is 90.1%.

For O=[N+]([O-])c1ccc2cnn(CSP(=S)(c3ccccc3)c3ccccc3)c2c1, which growth is on record?
Its growth is 59.3%.

With COc1ccccc1N1CCN(CCc2c[nH]c3cc4c(cc23)OCO4)CC1 as the compound, how does the growth read?
The growth was 63.2%.

With N#Cc1ncc(/N=C/c2ccc(N(CCCl)CCCl)cc2)s1 as the compound, how does the growth read?
The growth was 96.1%.

Which growth does the source give for CC[C@H](C)[C@H](NC(=O)Nc1ccccc1)C(=O)N(C)[C@H](C[C@@H](OC(C)=O)c1nc(C(=O)N[C@@H](Cc2ccccc2)C[C@H](C)C(=O)OC)cs1)C(C)C here?
Its growth is 20.3%.

With O=C(Nc1ccc(S(=O)(=O)F)cc1)Oc1ccccc1 as the compound, how does the growth read?
The growth was 93.3%.
